Experimental data reported in publication PMC4336329 (PLoS ONE, 2015).
Out of some 310,000 compounds screened, about 14,000 (4.5%) showed an effect of 50% or more. Effects have a minus sign here. Only a selection was taken, and strong results are over-represented in it overall.

biological target: human ether-à-go-go-related gene (hERG) potassium channel (human, UniProt Q12809); assay: primary screen, population patch clamp on CHO cells stably expressing hERG; higher = less effect of the substance
Sequence (Q12809 whole entry, looked up): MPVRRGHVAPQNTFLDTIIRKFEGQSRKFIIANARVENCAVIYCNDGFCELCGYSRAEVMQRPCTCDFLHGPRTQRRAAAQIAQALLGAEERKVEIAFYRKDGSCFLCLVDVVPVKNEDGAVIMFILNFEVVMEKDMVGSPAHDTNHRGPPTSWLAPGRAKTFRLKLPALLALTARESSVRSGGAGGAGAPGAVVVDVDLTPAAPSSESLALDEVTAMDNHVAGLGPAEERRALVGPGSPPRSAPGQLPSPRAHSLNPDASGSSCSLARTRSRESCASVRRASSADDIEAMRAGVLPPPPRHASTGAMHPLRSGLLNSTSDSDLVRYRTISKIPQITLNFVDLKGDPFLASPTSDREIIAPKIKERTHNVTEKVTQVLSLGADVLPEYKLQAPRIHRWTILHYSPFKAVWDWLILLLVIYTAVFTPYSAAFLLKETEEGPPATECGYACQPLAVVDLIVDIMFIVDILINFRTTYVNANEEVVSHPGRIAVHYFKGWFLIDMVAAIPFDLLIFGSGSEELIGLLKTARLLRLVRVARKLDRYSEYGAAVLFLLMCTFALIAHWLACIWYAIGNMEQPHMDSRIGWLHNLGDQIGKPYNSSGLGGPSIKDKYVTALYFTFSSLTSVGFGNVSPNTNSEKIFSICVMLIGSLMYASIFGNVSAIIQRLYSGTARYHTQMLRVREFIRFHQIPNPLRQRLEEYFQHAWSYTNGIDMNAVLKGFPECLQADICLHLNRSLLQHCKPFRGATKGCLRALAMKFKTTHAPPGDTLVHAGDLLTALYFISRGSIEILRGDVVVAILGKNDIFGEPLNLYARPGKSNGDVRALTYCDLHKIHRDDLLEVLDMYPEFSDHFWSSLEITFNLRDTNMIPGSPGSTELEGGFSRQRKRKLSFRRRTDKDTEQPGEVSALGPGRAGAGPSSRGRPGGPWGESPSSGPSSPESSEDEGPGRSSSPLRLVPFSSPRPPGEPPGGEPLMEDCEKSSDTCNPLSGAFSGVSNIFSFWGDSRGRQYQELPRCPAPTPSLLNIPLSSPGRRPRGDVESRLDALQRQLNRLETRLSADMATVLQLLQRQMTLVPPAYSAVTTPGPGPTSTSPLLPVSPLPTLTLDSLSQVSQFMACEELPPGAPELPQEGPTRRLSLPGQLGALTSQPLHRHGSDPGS
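Also: peak tail current of the secondary pulse compared with the same well before compound.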

Compound | hERG current change (%, negative = inhibition) at 10uM
COc1cc(C(=O)NCCCN2CCCC2=O)cc(OC)c1OC | -2.96%
O=C(O)C1CCCCC1C(=O)NCCc1ccncc1 (centres unmarked) | 1.96%
COc1ccc(C)cc1Nc1n[n+](-c2ccccc2)c(-c2ccc(NC(C)=O)cc2)s1.[Cl-] | 12.8%
COc1ccc(/C=C(\NC(=O)c2ccc(C)cc2)C(=O)NCCCN2CCOCC2)cc1OC | 19.9%
Cc1ccc(CSc2ccc3nnc(-c4ccccn4)n3n2)cc1 | -71.8%
Cc1ccc2c(c1)C1CN(C)CCC1N2C(=O)c1ccco1 (centres unmarked) | -7.26%
COc1cccc(NC(=O)C2CCN(C(=O)[C@@H]3Cc4ccccc4CN3)CC2)c1 | -48.1%
N#CC[N+]1(CCCNP2(=O)C=C(c3ccccc3)OC(c3ccccc3)=C2)CCOCC1.[Cl-] | -63.5%
Clc1ccc(SCCCCN2CCOCC2)cc1.O=C(O)C(=O)O | -22.5%
Cc1ccc(-c2nc3ccc([N+](=O)[O-])cc3[nH]2)cc1 | -3.49%
COCCn1c(CN2CCN(c3ccc(OC)cc3)CC2)nc2c1c(=O)n(C)c(=O)n2C | -9.23%
Cc1ccc(S(=O)(=O)N(C)c2ccc(OC(C)C(=O)N3CCCC3)cc2)cc1C (centres unmarked) | -37.6%
CC(=O)c1ccc(NC(=O)C(C)NCc2ccccc2Cl)cc1 (centres unmarked) | -0.834%
OCCSc1nc2ccccc2n1CCOc1ccccc1 | 4.02%
COc1ccc(N2CCN(C(=O)CCC(=O)N3CCOc4ccc(C)cc43)CC2)cc1 | -42.7%
NC(=O)CSC1=Nc2ccccc2C2=NC(CCC(=O)NCc3ccc(F)cc3)C(=O)N12 (centres unmarked) | 15.1%
Cl.O=C(CCN1CCc2ccccc2CC1)c1ccc2c(c1)OCCO2 | -60.6%
CCn1c(=O)c2ccccc2n(Cc2cccc([N+](=O)[O-])c2)c1=O | 15.3%
Cc1ccsc1/C=N\NC(=O)c1cc(C(C)(C)C)[nH]n1 | -9.77%
CC(NC(=O)c1cc(F)c(F)c(F)c1F)c1ccc(-n2ccnc2)cc1 (centres unmarked) | -65.2%
CCOc1nc2cnccc2n(CC(=O)Nc2ccccc2C(=O)OC)c1=O | -1.11%
CC(OC(=O)c1cccc(S(=O)(=O)N2CCOCC2)c1)C(=O)NC1CCCCC1C (centres unmarked) | 5.52%
COC(=O)CNC(c1ccccc1)c1cc(Br)ccc1NC(=O)CCN1CCOCC1 (centres unmarked) | -31.7%

Compound | hERG current change (%, negative = inhibition) at 10uM
Cl.c1ccc(CC2=NCCN2)cc1 | 7.57%
CCCc1[nH]n(-c2ccc([N+](=O)[O-])cc2)c(=O)c1C=NCCCn1ccnc1 | -76.4%
O=C(CSc1ccc2nnc(-c3ccccn3)n2n1)NCC1CCCO1 (centres unmarked) | -8.53%
COc1ccc2nc3c(c(-c4ccccc4)c2c1)CCC3 | -5.34%
O=C(c1ccco1)N1CCN(C(=O)c2ccc(-c3ccccc3Cl)o2)CC1 | -67.6%
Cc1ccc2cccc(S(=O)(=O)Nc3c(C)n(C)n(-c4ccccc4)c3=O)c2n1 | -0.878%
Cc1c(NS(=O)(=O)c2cccc(C(=O)NCc3ccncc3)c2)c(=O)n(-c2ccccc2)n1C | 6.38%
CCSCCOC(=O)C1=C(C)N(C)C(=O)NC1c1ccc2c(c1)OCO2 (centres unmarked) | 5.29%
Cc1cccc(-c2nsc(SCC(=O)c3ccc(Cl)cc3)n2)c1 | 23.3%
Cc1cc(C)cc(NC(=S)NCCN(C2CCCCC2)C2CCCC2)c1 | -69.6%
CC(C)[C@H](NC(=O)N1c2ccccc2NC(=O)[C@@H]1C(C)C)C(=O)N[C@@H](Cc1c[nH]c2ccccc12)C(=O)O | 3.11%
Cc1cc(-c2nc(C)c(-c3nnc(SCC(=O)Nc4ccc(Cl)cc4)n3C)s2)no1 | 2.4%
C/C(=N/NC(=O)CSc1ccccn1)c1ccc([N+](=O)[O-])cc1 | -64.2%
Nc1c(C(=O)NC23CC4CC(CC(C4)C2)C3)sc2nc3c(c(C(F)(F)F)c12)CCC3 | 0.00528%
CC(CCc1ccccc1)NC(=O)c1cccc([N+](=O)[O-])c1 (centres unmarked) | -8.01%
COc1ccc2[nH]c3c(c2c1)CCN[C@H]3C | -3.82%
C=CCn1c(=O)c(C(=O)NC(C)c2ccccc2)c(O)c2ccccc21 (centres unmarked) | 18.3%
O=C(NC1CC(=O)N(c2ccc(F)cc2)C1)N1CCN(C(=O)c2ccco2)CC1 (centres unmarked) | -63%
O=C(NCC(=O)N1CCCC1C(=O)O)OC1CCCCC1 (centres unmarked) | -6.8%
COc1ccc(OCC(O)CN(CC(O)COc2ccc(OC)cc2)c2cccc(O)c2)cc1 (centres unmarked) | 2.41%
Clc1cc(Br)ccc1OCCOCCN1CCOCC1 | -36.7%
CC(/C=C1\SC(=S)N(CCCC(=O)Nc2ccc(C(=O)O)c(O)c2)C1=O)=C\c1ccccc1 | 7.47%
O=C(NCCN1CCN(C(=O)c2cc3ccccc3oc2=O)CC1)c1cc2ccccc2oc1=O | -15.9%

Compound | hERG current change (%, negative = inhibition) at 10uM
CCN1C(=NCCCCO)N[C@@H](c2cccc(F)c2)C(C(=O)OC)=C1C | 6.82%
O=[N+]([O-])c1ccc(N2CCN(S(=O)(=O)c3ccc(Cl)c(Cl)c3)CC2)cc1NCCN1CCOCC1 | 3.04%
CC(C)(C)c1ccc(S(=O)(=O)N2CCC(c3nc4ccc(Cl)cc4[nH]3)CC2)cc1 | -3.97%
CCC(=O)c1ccc2c(c1)N(CCCN(C)C)c1ccccc1S2.Cl | -63.5%
O=c1[nH]c(N/N=C\c2ccc3c(c2)OCO3)nc2ccccc12 | -70.7%
CC(C)CC(=O)NS(=O)(=O)c1ccc(NS(C)(=O)=O)cc1 | 11.7%
Br.Cn1c(=N)n(CC(=O)O)c2ccccc21 | -5.99%
O=C(NCN1C(=O)C2C3C=CC(C3)C2C1=O)Nc1ccccn1 (centres unmarked) | 9.67%
COc1cc(/C=C2\SC(=S)N(CCC(=O)Nc3ccc(O)cc3)C2=O)cc(OC)c1OC | 11.9%
CC(=O)c1c(C)[nH]c(C(=O)Nc2ccc(Cl)cc2)c1C | -9.14%
CCOc1ccc(C2c3cc(OC)c(OC)cc3CC(=O)N2c2ccccc2)cc1 (centres unmarked) | -26.5%
COC(=O)c1ccc(N2CCN(C(=O)C3CC3)CC2)c([N+](=O)[O-])c1 | -7.61%
CC(C)(C)c1ccc(/C([O-])=C(/C(=S)NCc2ccco2)[n+]2ccccc2)cc1 | 6.63%
COc1ccc(NC(=O)C2(c3ccc(NC(=O)c4ccc(OC)cc4)cc3)CCCC2)cc1 | -9.88%
Cc1cccc(CSc2nc3c(c(-c4cccs4)c2C#N)CN(C)CC3)c1 | -13.1%
Cc1ccccc1C(=O)NC(=S)Nc1ccc(S(=O)(=O)N2CCN(C)CC2)cc1 | 7.75%
Nc1nonc1-n1nncc1-c1ccccc1 | 1.98%
N#Cc1ccccc1OCC(=O)NCC1(N2CCCCC2)CCCCC1 | -29.4%
CCOC(=O)C1(CCCc2ccccc2)CCN(CCCn2cccn2)CC1 | -79.1%
COc1ccc(NC(=O)c2ccccc2NC(=O)C2CC=CCC2C(=O)O)cc1 (centres unmarked) | 15.6%
Cc1cccc(NS(=O)(=O)c2cccc(C(=O)NCC3(N4CCCCC4)CCCCC3)c2)c1 | -89.9%
Cc1cccc(-n2c(SCc3cc(=O)n4ccsc4n3)nc3ccccc3c2=O)c1 | -5.76%
Cc1ccccc1-n1c(-c2csc(C)c2C)n[nH]c1=S | 17.6%

Compound | hERG current change (%, negative = inhibition) at 10uM
Cc1ccc(CN2CCN(Cc3cn[nH]c3C3CCCCC3)CC2CCO)cc1 (centres unmarked) | -62.9%
COc1ccc(CCNCc2ccc(OC)c(OC)c2OC)cc1 | -37.6%
COc1ccccc1CNC(=O)c1ccccc1C(=O)NC(CC(C)C)C(=O)NCc1ccccc1OC (centres unmarked) | 10.6%
Cc1nc(C)c(C(=O)C2=C(O)C(=O)N(CCN3CCOCC3)C2c2cccs2)s1 (centres unmarked) | 5.12%
Cc1cc(C)cc(-n2ncc3c2CCCC3NC(=O)C2(C(N)=O)CC2)c1 (centres unmarked) | 13.7%
CCOC(=O)N1CCN(C(=O)CN(c2cccc(C(F)(F)F)c2)S(C)(=O)=O)CC1 | -51.1%
COc1cc(-c2noc(C)c2C#Cc2ccsc2)cc(OC)c1OC | 10.8%
CCC1C(c2ccccc2)NC(c2ccccc2)CC1(O)c1ccc(F)cc1.Cl (centres unmarked) | 11.4%
Nc1cc(=O)[nH]c(=O)n1-c1cccc(F)c1 | 18.4%
CCOc1ccc(C(=O)N2CCN(c3cccc(C)c3C)CC2)cc1 | -79.9%
CSc1cccc(NC(C)C(=O)NCc2ccccc2)c1 (centres unmarked) | 2.74%
O=C(CSc1nnc(-c2ccco2)n1Cc1ccccc1)NC(=O)NCc1ccccc1 | -13.3%
O=C(CCC1CCCC1)N1CCC(N2CCCCCC2)CC1.O=C(O)C(=O)O | -29.9%
CC(=O)c1ccc(Oc2cc(C)nc(N3CCOCC3)n2)cc1 | -13.3%
Nc1nc(Cl)cc(-c2ccccc2)n1 | -4.54%
O=C(N/C(=C/c1ccccc1F)C(=O)N1CCCCC1)c1ccccc1 | 10.1%
Cc1ccc(NC(=O)c2c(-c3ccccc3Cl)noc2C)nc1 | 1.56%
CC(C)[C@H]1CN=C2N(CCNC(=O)CCC3CCCCC3)[C@H](Cc3ccc(O)cc3)CN21 | -40.2%
c1ccc(-c2c(-c3ccccc3)n(Cc3ccco3)c3ncnc(NCCCn4ccnc4)c23)cc1 | -71.6%
COc1ccc(/C=N/n2cnc3c([nH]c4ccccc43)c2=O)cc1COc1ccccn1 | -8.67%
O=C(N/N=C/c1ccc[nH]1)c1ccccc1[N+](=O)[O-] | 19.9%
CCOC(=O)c1cnc2ccccc2c1NCc1ccco1 | -56.9%
COCCN(C(=O)COC(=O)c1cccc2ccccc12)c1c(N)n(Cc2ccccc2)c(=O)[nH]c1=O | -0.159%
